Assay results as given in PubChem BioAssay (NCI).
This is part of a sample that, as a whole, favours compounds with a hit. Of some 83,000 tested, about 20% had one in any assay.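 Plates (96-well) were seeded with cells, treated with compound at one concentration, and incubated for 48 hours before percent growth was determined.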 The source made the active and inactive calls. How the source made its calls: active means growth percent below 10; inactive means the rest.

What was measured:
Assay in all cases: NCI-60 one-dose screen, 48 h (100 = growth as untreated, 0 = no growth, -100 = all killed)
Conditions in all cases: 10 µM unless noted
[1] = system: NCI-H23 lung
[2] = system: NCI-H226 lung
[3] = system: NCI-H322M lung
[4] = system: HOP-62 NSCLC
[5] = system: NCI-H460 lung
[6] = system: HOP-92 NSCLC
[7] = system: NCI-H522 lung
[8] = system: A549/ATCC NSCLC
[9] = system: 786-0 renal
[10] = system: COLO 205 colon
[11] = system: DU-145 prostate
[12] = system: K-562 leukemia
[13] = system: MALME-3M melanoma
[14] = system: MDA-MB-231 breast
[15] = system: RXF 393 renal
[16] = system: SF-268 CNS
[17] = system: SF-295 CNS
[18] = system: SF-539 CNS
[19] = system: UACC-257 melanoma
[20] = system: M14 melanoma

Measured: growth

Nc1nc(N)nc(N2CCCCC2)n1
inactive: [1] 107% | [2] 103% | [3] 94.4% | [4] 104% | [5] 103% | [6] 96.6% | [7] 100% | [8] 104% | [9] 102% | [10] 108% | [11] 107% | [12] 105% | [13] 96.3% | [14] 96.5% | [15] 105% | [16] 107% | [17] 113% | [18] 97.6% | [19] 101% | [20] 111%

CCOC(=O)c1ccc(NC(C)=O)o1
inactive: [1] 105% | [2] 95% | [3] 108% | [4] 86.3% | [5] 87.2% | [6] 103% | [7] 95.2% | [8] 76.2% | [9] 105% | [10] 106% | [11] 111% | [12] 84.3% | [13] 107% | [14] 105% | [15] 102% | [16] 100% | [17] 98.5% | [18] 105% | [19] 80.2% | [20] 106%

C=C1CC2(OC1=O)C(=O)N(C)c1ccc(I)cc12 (stereo not given)
active: [1] -62.6% | [2] -37.3% | [5] -57% | [6] -95.7% | [7] -56.9% | [8] -19.3% | [9] -71.5% | [10] -84.2% | [11] -95.2% | [12] -50% | [13] -77.1% | [14] -2.19% | [15] -73.4% | [16] -75% | [18] -88.2% | [19] -69.3% | [20] -76.6%
inactive: [3] 50.6% | [4] 58.9% | [17] 55.4%

Nc1cc2ccccc2c(O)c1O
inactive: [1] 54% | [2] 81.2% | [3] 89.1% | [4] 76.9% | [5] 86.9% | [6] 83.9% | [7] 45.3% | [8] 96.9% | [10] 56.5% | [11] 92.7% | [16] 53.6% | [17] 85% | [18] 16.2% | [19] 89.4% | [20] 93.3%
active: [9] -32.2% | [12] 5.25% | [13] -39% | [14] -19.9% | [15] -52.5%

CCOC(=O)c1c[nH][nH]c1=O
inactive: [1] 93.4% | [2] 101% | [3] 122% | [4] 89.2% | [5] 106% | [6] 111% | [7] 103% | [8] 125% | [9] 94.3% | [10] 124% | [11] 117% | [12] 116% | [13] 129% | [14] 108% | [15] 110% | [16] 110% | [17] 112% | [18] 94.9% | [19] 59.1% | [20] 96.5%

Nc1nc(Cl)cc(Cl)n1
inactive: [1] 95.9% | [2] 101% | [3] 99% | [4] 85.2% | [5] 106% | [6] 113% | [7] 81.9% | [8] 81% | [9] 103% | [10] 96.8% | [11] 108% | [12] 92.3% | [13] 90.8% | [14] 114% | [15] 102% | [16] 100% | [17] 106% | [18] 107% | [19] 85.5% | [20] 96.4%

CCC(=O)C1C(=O)c2ccccc2C1=O
inactive: [1] 101% | [2] 104% | [3] 102% | [4] 99% | [5] 115% | [6] 85.8% | [7] 86.6% | [8] 113% | [9] 107% | [10] 122% | [11] 113% | [12] 63.7% | [13] 96.8% | [14] 89.8% | [15] 120% | [16] 101% | [17] 96.9% | [18] 106% | [19] 110% | [20] 111%

CC(=O)N(CCCCCCN(C(C)=O)C(C)=O)C(C)=O
inactive: [1] 108% [100 µM] | [2] 101% [100 µM] | [3] 108% [100 µM] | [4] 112% [100 µM] | [5] 109% [100 µM] | [6] 106% [100 µM] | [7] 102% [100 µM] | [8] 106% [100 µM] | [9] 96% [100 µM] | [10] 134% [100 µM] | [11] 106% [100 µM] | [12] 102% [100 µM] | [13] 107% [100 µM] | [14] 98% [100 µM] | [15] 112% [100 µM] | [16] 104% [100 µM] | [17] 110% [100 µM] | [18] 98.3% [100 µM] | [19] 95.1% [100 µM] | [20] 105% [100 µM]
